Consider 18 compounds from PubChem BioAssay (NCATS).

Results filed as inconclusive are left out. The source made the active and inactive calls. Calls follow the shape of the full dose curve. Peptide text beside a SMILES is read from it.
Potency is read from the fitted curve at half-maximal effect.

A short description of this test: Primary qHTS to identify inhibitors of SARS-CoV-2 cell entry (AID 1645846). Also: nearly all actives have a fitted effect of over 45% in size. To be noted: SARS-CoV-2 pseudovirus cell entry assay, luminescence; activity change, negative = inhibition: at 57.1 µM (top of the series) unless noted. The gist of the method:
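Data are normalized to wells receiving SARS-CoV-2-S pseudoparticles and those given bald particles. Entry signal was luciferase luminescence in stable hACE2 Expi293F cells, 48 hr post-infection, after 1 hr compound pretreatment.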
For orientation: In qHTS, concentration-response curves come from the screen itself.
With `CC[C@@H](Oc1cccc(CN(CCCOc2ccc(OC)cc2)c2nc3ccccc3o2)c1)C(=O)O`, the activity change, negative = inhibition was -15.3%.

In the case of `Nc1nc(OCc2cc(Br)cs2)c2[nH]cnc2n1`, the Potency entry was “inactive”.

For the compound `CN(C)CCNC(=O)COc1c2cccc1Cc1cccc(c1OCC(=O)NCCN(C)C)Cc1cccc(c1OCC(=O)NCCN(C)C)Cc1cccc(c1OCC(=O)NCCN(C)C)C2`, the outcome was “inactive [at 11.3 µM]”.

For `CC[C@H]1OC(=O)[C@H](C)[C@@H](O[C@H]2C[C@@](C)(OC)[C@@H](O)[C@H](C)O2)[C@H](C)[C@@H](O[C@@H]2O[C@H](C)C[C@H](N(C)C)[C@H]2O)[C@](C)(O)C[C@@H](C)C(=O)[C@H](C)[C@@H](O)[C@]1(C)O`, the Potency result was “inactive”.

In the case of `CCO[C@@H]1OC(=O)C[C@@H]1NC(=O)[C@@H]1CCCN2C(=O)CC[C@H](NC(=O)c3nccc4ccccc34)C(=O)N12`, the activity change, negative = inhibition was -4.46%.

In the case of `CCN1CCN(Cc2ccc(NC(=O)c3ccc(C)c(NC(=O)c4cncc(-c5cccs5)c4)c3)cc2C(F)(F)F)CC1`, the Potency is 3.16 µM (active).

For `O=c1ccn([C@@H]2O[C@H](CO)[C@@H](O)[C@H]2O)c(=O)[nH]1`, the activity change, negative = inhibition was -16.1%.

With `CC1(C)[C@@H](O)CC[C@]2(C)[C@H]3C(=O)C=C4[C@@H]5C[C@@](C)(C(=O)O)CC[C@]5(C)CC[C@@]4(C)[C@]3(C)CC[C@@H]12`, the Potency result is “inactive”.

Consider `NC[C@H]1O[C@H](O[C@H]2[C@H](O)[C@@H](O[C@H]3O[C@H](CO)[C@@H](O)[C@H](N)[C@H]3O)[C@H](N)C[C@@H]2N)[C@H](N)C[C@@H]1O`, for which the activity change, negative = inhibition was -8.09%.

As for `Cc1c(Cl)cccc1S(=O)(=O)Nc1nc(CCN2CCOCC2=O)cs1`, the activity change, negative = inhibition was -11.4%.

`O=c1oc2c(C3OCCCO3)c(O)ccc2c2c1CNCC2`: the activity change, negative = inhibition worked out at 1.62%.

As for `CC(C)c1c(-c2ccccc2)nc2c(C#N)c[nH]n2c1=O`, the Potency entry is “inactive”.

Turning to `O=C(O)c1ccccc1-c1ccc(/C=c2\sc3nc4cc(Br)cnc4n3c2=O)o1`, the activity change, negative = inhibition is -1.33% [at 27.1 µM].

On to `CCCNC(=O)c1cn2ncnc(Nc3cc(C(=O)NC4CC4)ccc3C)c2c1C`, for which the activity change, negative = inhibition was -27.9%.

In the case of `CC[C@H](Nc1ncnc2nc[nH]c12)c1oc2ccccc2c(=O)c1-c1cccc(F)c1`, the Potency result was “inactive”.

Turning to `CC(=O)O/N=C1/C(c2c(O)[nH]c3cc(Br)ccc23)=Nc2ccccc21`, the Potency entry was “inactive”.

With `CC(=O)N1CCC[C@H]1C(=O)N[C@@H](Cc1cnc[nH]1)C(=O)N[C@@H](CO)C(=O)N[C@@H](CS)C(=O)N[C@@H](CC(N)=O)C(N)=O` (Ac-PHSCN-NH2), the activity change, negative = inhibition was -1.41%.

For the compound `CC(C)(NS(=O)(=O)c1ccc2c(Cl)cnc(N=C(N)N)c2c1)C(=O)O`, the activity change, negative = inhibition came out at 0.398%.
